Compounds with a hit are over-represented: about 6.6% of the library has one in this group of screens.
GRIN3A LBD mod = modulators (binders) of human NR3A ligand-binding domain | NR3A LBD differential scanning fluorimetry, Tm shift; 0% = protein alone, 100% = glycine-bound protein | Tm shift relative to glycine control, % at 25 µM | actives 2.5% (n = 340,000) | AID 1259313;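 active = melting temperature shift of at least 10% of the positive control shift, at one fixed dose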
CSC inhib = cancer stem cell inhibition. cancer stem cell-like cells viability, luminescence. actives 1.1% (n = 300,000). inhibition, % at 7.5 µM. AID 2717; in the data active = inhibition above about 75%; tested in HMLE shEcad cells
Mdm2-MdmX inh = disrupts the human Mdm2-MdmX interaction; O15151+Q00987; SaOS-2 split-luciferase Mdm2/MdmX complementation, luminescence; inhibition, % at 8 µM; actives 3% (n = 330,000); AID 485346;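 active = inhibition of at least 50% at 8 µM in the primary screen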
Target sequence (O15151 whole entry, looked up): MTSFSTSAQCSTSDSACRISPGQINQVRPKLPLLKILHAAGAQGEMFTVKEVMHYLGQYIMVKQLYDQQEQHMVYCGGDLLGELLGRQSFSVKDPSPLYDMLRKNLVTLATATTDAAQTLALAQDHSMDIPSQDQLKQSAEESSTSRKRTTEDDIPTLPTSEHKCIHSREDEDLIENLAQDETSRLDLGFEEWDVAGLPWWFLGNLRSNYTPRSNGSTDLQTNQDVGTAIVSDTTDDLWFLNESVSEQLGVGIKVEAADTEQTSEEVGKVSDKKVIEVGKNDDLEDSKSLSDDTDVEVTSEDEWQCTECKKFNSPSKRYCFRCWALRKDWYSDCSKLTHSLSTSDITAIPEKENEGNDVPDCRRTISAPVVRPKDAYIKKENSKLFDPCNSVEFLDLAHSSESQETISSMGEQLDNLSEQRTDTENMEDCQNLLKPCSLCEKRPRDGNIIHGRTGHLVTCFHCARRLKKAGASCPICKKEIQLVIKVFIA
Target sequence (Q00987 whole entry, looked up): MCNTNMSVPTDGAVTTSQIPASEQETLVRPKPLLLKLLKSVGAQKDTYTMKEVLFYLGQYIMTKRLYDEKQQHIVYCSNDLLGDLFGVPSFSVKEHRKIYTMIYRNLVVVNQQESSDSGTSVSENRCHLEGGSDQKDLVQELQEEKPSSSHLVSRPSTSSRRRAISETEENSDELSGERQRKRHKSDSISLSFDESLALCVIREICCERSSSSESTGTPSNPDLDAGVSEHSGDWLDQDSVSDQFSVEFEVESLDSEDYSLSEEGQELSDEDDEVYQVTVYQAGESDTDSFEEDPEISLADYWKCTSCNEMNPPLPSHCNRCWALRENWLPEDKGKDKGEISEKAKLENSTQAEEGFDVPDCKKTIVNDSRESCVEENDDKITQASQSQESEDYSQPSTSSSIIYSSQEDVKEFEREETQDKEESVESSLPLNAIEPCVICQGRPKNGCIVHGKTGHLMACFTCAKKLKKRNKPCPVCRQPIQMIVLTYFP
Gli-Sufu antag = Gli-Sufu pathway antagonism | Sufu-KO-LIGHT fibroblasts, Gli luciferase reporter luminescence | inhibition, % at 5 µM | actives 0.74% (n = 340,000);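 active = inhibition above about 55%, limit read from the data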;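 note: 0% = DMSO-treated cells and 100% = wells with medium but no cells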
MPTP inh = inhibitors of mitochondrial permeability transition pore; inhibition, % at 10 µM; actives 1.4% (n = 360,000); isolated mouse mitochondria, Ca2+ swelling absorbance, 30 min;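 active = inhibition of 50% or more, scaled per plate between neutral and stimulator controls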;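 note: 0% = DMSO wells given calcium and 100% = 1 mM EGTA wells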
Beta cell apopt = beta cell apoptosis inhibition | protection from apoptosis, % (test concentration not listed) | INS-1E cytokine-induced death, ATP luminescence, 48 h; percent of positive-control rescue, neutral wells zero | actives 0.8% (n = 300,000);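 active = Every replicate reaches about 75%, or at least half do and their mean reaches it too, limit read from the data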;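 note: 0% = cytokine-treated negative control wells and 100% = positive control rescue; higher means more ATP so stronger rescue from cytokine killing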
Mdm2-MdmX conf = human Mdm2/MdmX binding inhibition, confirmed. AID 489028. luminescent assay. actives 55% (n = 10,000). inhibition, % at 8 µM. shares compounds with Mdm2-MdmX inh; in the data active = inhibition above about 40%
FLuc counter = full-length luciferase inhibition in Mdm2/MdmX counter-screen; inhibition, % at 8 µM; shares compounds with Mdm2-MdmX inh; actives 77% (n = 6,200); AID 504607; SaOS-2 full-length luciferase counterscreen, luminescence;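 active = mean inhibition at 8 µM reaching about 37%, which flags the compound as non-specific, limit read from the data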;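 note: p53-null SaOS-2 cells with luciferase driven by a doxycycline-inducible promoter; compound on cells about two nights before reading with doxycycline added after day one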
* marks the source's active call; other numbers are inactive results.

`C[C@H](NC(=O)c1nc[nH]c1C(=O)N1CCc2ccccc2C1)C(=O)OCc1ccccc1` gave GRIN3A LBD mod 0, CSC inhib 8, Mdm2-MdmX inh 20, Gli-Sufu antag -10, MPTP inh -2 and Beta cell apopt 3.
For COC(=O)N/N=C/c1ccc(-c2cc(Cl)ccc2Cl)o1 the results were GRIN3A LBD mod -1, CSC inhib -9, Mdm2-MdmX inh -16, Gli-Sufu antag -3, MPTP inh 0 and Beta cell apopt -3.
For CC(C)(C)C(C(Oc1ccc(Cl)cc1)n1cncn1)n1nnnc1C(c1cccc(Cl)c1)N1CCCCC1 (centres undefined) the results were CSC inhib 45, Mdm2-MdmX inh 57* and Mdm2-MdmX conf 31.
Cc1ccc(NC(=O)Nc2ccc3c(c2)OCO3)c(OC(F)F)c1 was read as GRIN3A LBD mod 4, CSC inhib 7, Mdm2-MdmX inh -126, Gli-Sufu antag -104, MPTP inh -1 and Beta cell apopt -3.
COc1cccc(-c2nc3c(c(SCC(=O)N4CCOCC4)n2)Cc2c(CO)cnc(C)c2O3)c1 was read as GRIN3A LBD mod -1, CSC inhib -2, Mdm2-MdmX inh 65*, Gli-Sufu antag -5, MPTP inh -1, Beta cell apopt 5, Mdm2-MdmX conf 31 and FLuc counter 71*.
Screening COc1ccccc1Cn1c(=O)c2ccccc2n2c(Sc3ncnc4sccc34)nnc12 returned GRIN3A LBD mod 2, CSC inhib 11, Mdm2-MdmX inh 76*, Gli-Sufu antag 5, MPTP inh 0, Beta cell apopt -27 and Mdm2-MdmX conf 30.
Screening Cc1cc2oc(C(=O)Nc3ccc(S(N)(=O)=O)cc3)c(C)c2cc1Cl returned GRIN3A LBD mod 24*, CSC inhib 13, Mdm2-MdmX inh 55*, Gli-Sufu antag 2, MPTP inh 4, Mdm2-MdmX conf 48* and FLuc counter 58*.
`COc1ccccc1C(=O)N(CCC1CCCN1C)c1nc2ccccc2s1` (centres undefined) gave GRIN3A LBD mod 1, CSC inhib 9, Mdm2-MdmX inh 82*, Gli-Sufu antag 4, MPTP inh -1, Beta cell apopt 4, Mdm2-MdmX conf 79* and FLuc counter 106*.
For O=C(CSc1ncccn1)NC(=O)Cc1ccccc1 the results were GRIN3A LBD mod -1, Mdm2-MdmX inh -2, Gli-Sufu antag -5, MPTP inh 0 and Beta cell apopt -1.
COc1ccc(/C=C2\CN(Cc3ccccc3)C/C(=C\c3ccc(OC)cc3OC)C2=O)c(OC)c1 was read as GRIN3A LBD mod 1, CSC inhib 13, Mdm2-MdmX inh 67*, Gli-Sufu antag 11, MPTP inh 3, Beta cell apopt 9, Mdm2-MdmX conf 60* and FLuc counter 63*.
O=C(OCn1ncc(Cl)c(Cl)c1=O)c1ccc(F)cc1 was read as Mdm2-MdmX inh 93*, Beta cell apopt 102*, Mdm2-MdmX conf 100* and FLuc counter 50*.
`CCOc1nc(N2CCOCC2)nc(N2CCOCC2)n1` gave GRIN3A LBD mod -1, CSC inhib 8, Mdm2-MdmX inh 14, Gli-Sufu antag -3, MPTP inh 1 and Beta cell apopt 2.
For CCN(CC)CCCNC(=O)c1sc2ncn(CC(=O)Nc3ccc(C)c(Cl)c3)c(=O)c2c1C the results were GRIN3A LBD mod -2, CSC inhib -3, Mdm2-MdmX inh 53*, Gli-Sufu antag 15, MPTP inh -2, Beta cell apopt -4 and Mdm2-MdmX conf 21.
For CN1CCC(N(C)S(=O)(=O)c2ccc(NC(=O)COc3ccc(Br)cc3Cl)cc2)CC1 the results were GRIN3A LBD mod -4, Mdm2-MdmX inh 63*, Gli-Sufu antag 19, MPTP inh 2, Beta cell apopt 3, Mdm2-MdmX conf 56* and FLuc counter 72*.
`CCOc1ccc(NS(=O)(=O)c2ccc(-c3cnc(C4CC4)o3)cc2)cc1` gave GRIN3A LBD mod -1, CSC inhib -13, Mdm2-MdmX inh 57*, Gli-Sufu antag 7, MPTP inh 2, Beta cell apopt -2, Mdm2-MdmX conf 57* and FLuc counter 52*.
`CCOC(=O)[C@@H]1[C@H]2COc3ccccc3[C@@H]2N2C(=O)N(c3ccccc3)C(=O)[C@]12C` gave GRIN3A LBD mod -4, CSC inhib -5, Mdm2-MdmX inh 0, Gli-Sufu antag 15, MPTP inh -1 and Beta cell apopt -4.
`O=C(NNC(=O)c1cccs1)c1ccc(Cl)nc1` gave GRIN3A LBD mod 1, CSC inhib -18, Mdm2-MdmX inh -2, Gli-Sufu antag -8, MPTP inh 0 and Beta cell apopt -1.
Screening CCc1nnc(NC(=O)CSc2nnc(-c3ccncc3)n2C)s1 returned GRIN3A LBD mod 0, CSC inhib -9, Mdm2-MdmX inh -11, Gli-Sufu antag -1, MPTP inh 0 and Beta cell apopt 1.
For CN(C)Cc1csc(NC(=O)Nc2cccc(Cl)c2)n1 the results were MPTP inh 0.
`Cc1ccc(C(=O)c2cc([N+](=O)[O-])ccc2N2CCOCC2)cc1C` gave GRIN3A LBD mod 0, CSC inhib 67, Mdm2-MdmX inh 51*, Gli-Sufu antag 18, MPTP inh 1, Beta cell apopt -4, Mdm2-MdmX conf 61* and FLuc counter 60*.
Nc1nnnn1/N=C/C(Br)=C/c1ccccc1 was read as GRIN3A LBD mod -1, CSC inhib 122*, Mdm2-MdmX inh 100*, Gli-Sufu antag -4, MPTP inh 0, Beta cell apopt 42, Mdm2-MdmX conf 93* and FLuc counter 50*.
`COc1ccc(NC(=O)c2ccc(CN3CCN(c4ccccc4)CC3)cc2)cc1` gave GRIN3A LBD mod -22, CSC inhib -3, Mdm2-MdmX inh 38, Gli-Sufu antag 13, MPTP inh 2 and Beta cell apopt 4.
CCc1nnc(NC(=O)CSC(=S)N2CCOCC2)s1 was read as GRIN3A LBD mod 2, CSC inhib -5, Mdm2-MdmX inh 9, Gli-Sufu antag 1, MPTP inh -2 and Beta cell apopt -9.
`COc1ncnc2c1oc1nc(CC(C)C)c3c(c12)CCCC3` gave GRIN3A LBD mod 1, Gli-Sufu antag 6 and MPTP inh 0.
Screening Cc1c(CCOC(=O)c2cc([N+](=O)[O-])cc([N+](=O)[O-])c2)sc[n+]1CC(=O)c1ccccc1 returned GRIN3A LBD mod 0, CSC inhib -20, Mdm2-MdmX inh 22, Gli-Sufu antag -6, MPTP inh 1 and Beta cell apopt 7.

Compound activity (PubChem)
